# Data: PubChem BioAssay (EPA / NIEHS)
# Results filed as inconclusive are left out. Activity calls are given as the source filed them. Rule for the calls: active = hit-call score of the fitted dose curve at least 0.9, where 1 is the maximum; inconclusive = response in the unintended direction; inactive = score below 0.9.
# Molecular target: Androgen receptor (Homo sapiens) (UniProt P10275)
# Assay: ATG_AR_TRANS: Attagene TRANS-FACTORIAL HepG2 Assay for human Androgen Receptor (AR) (AID 2282973)
# Conditions: HepG2 Attagene TRANS-FACTORIAL AR reporter transcription
# Method in brief: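 HepG2 cells transiently transfected with multiplexed GAL4-UAS reporter units and chimeric NR-Gal4 fusion; 24 h compound exposure. Reporter mRNA measured by RT-PCR, 6-FAM labelling, HpaI digestion and capillary electrophoresis; gain-of-signal fitted relative to DMSO baseline.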
# Androgen receptor (Homo sapiens), sequence (P10275 whole entry, looked up): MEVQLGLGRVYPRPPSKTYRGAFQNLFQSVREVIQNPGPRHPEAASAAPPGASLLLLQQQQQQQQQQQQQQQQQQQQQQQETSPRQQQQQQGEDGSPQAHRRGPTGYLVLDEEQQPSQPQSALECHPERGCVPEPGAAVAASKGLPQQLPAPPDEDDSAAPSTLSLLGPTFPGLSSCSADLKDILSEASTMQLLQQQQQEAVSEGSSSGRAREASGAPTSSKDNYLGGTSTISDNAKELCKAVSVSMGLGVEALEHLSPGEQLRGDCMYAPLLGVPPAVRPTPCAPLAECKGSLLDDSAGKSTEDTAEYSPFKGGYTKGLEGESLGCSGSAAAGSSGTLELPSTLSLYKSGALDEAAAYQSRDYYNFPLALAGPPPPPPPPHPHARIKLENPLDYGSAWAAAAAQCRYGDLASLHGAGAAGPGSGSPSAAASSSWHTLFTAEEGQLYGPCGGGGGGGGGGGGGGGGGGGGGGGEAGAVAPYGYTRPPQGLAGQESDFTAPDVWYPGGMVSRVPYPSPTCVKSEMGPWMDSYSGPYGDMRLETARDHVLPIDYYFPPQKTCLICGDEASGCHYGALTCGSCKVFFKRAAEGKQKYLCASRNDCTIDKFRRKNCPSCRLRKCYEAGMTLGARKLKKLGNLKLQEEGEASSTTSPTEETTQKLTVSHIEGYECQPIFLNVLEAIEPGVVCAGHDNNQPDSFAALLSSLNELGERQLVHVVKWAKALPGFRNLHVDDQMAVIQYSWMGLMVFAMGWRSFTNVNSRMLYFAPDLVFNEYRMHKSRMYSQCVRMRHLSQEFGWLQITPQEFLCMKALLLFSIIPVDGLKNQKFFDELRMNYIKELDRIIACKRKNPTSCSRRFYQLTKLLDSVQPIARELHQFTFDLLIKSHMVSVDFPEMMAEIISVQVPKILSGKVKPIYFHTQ
Compound,outcome,AC50
CSc1nnc(C(C)(C)C)c(=O)[nH]1,inactive,
CCCCNc1ccc(NCCCC)c2c1C(=O)c1ccccc1C2=O,inactive,
CC(=O)OCc1ccccc1,inactive,
CCCCC/C=C\CCC=O,inactive,
CCCCCCCCCCCCCCCCCC[N+](C)(C)Cc1ccccc1,inactive,
Nc1cc([N+](=O)[O-])ccc1O,inactive,
O=c1cc(-c2ccccc2)oc2cc(O)cc(O)c12,inactive,
C=C(C)C1CC=C(C)C(=O)C1 (stereo not given),inactive,
c1ccc2c(c1)c1cccc3ccc4cccc2c4c31,inactive,
CCCCC[C@H](O)CC(=O)CCc1ccc(O)c(OC)c1,inactive,
Cc1ccc(C)c(OCCCC(C)(C)C(=O)O)c1,inactive,
CCN(CC)c1ccc2c(c1)Oc1cc(N(CC)CC)ccc1C21OC(=O)c2ccccc21,inactive,
CC(=O)CC(C)C,inactive,
FC(OC(F)(F)C(F)(F)C(F)(F)F)C(F)(F)F (stereo not given),inactive,
COCCOCCC[Si](C)(O[Si](C)(C)C)O[Si](C)(C)C,inactive,
CC(=O)O[C@H]1C[C@@H]2CC[C@@]1(C)C2(C)C,inactive,
Nc1ccc(N)c2c1C(=O)c1ccccc1C2=O,inactive,
CC1COC(=O)O1 (stereo not given),inactive,
COc1ccccc1OCC(O)CO (stereo not given),inactive,
COC(=O)Cc1cccc2ccccc12,inactive,

Compound,outcome,AC50
CCC(C)c1cc([N+](=O)[O-])cc([N+](=O)[O-])c1OC(=O)OC(C)C (stereo not given),inactive,
O=Nc1ccc(Nc2ccccc2)cc1,inactive,
CCOc1nc(F)cc2nc(S(=O)(=O)Nc3c(Cl)cccc3C(=O)OC)nn12,inactive,
CC/C=C\C/C=C\C/C=C\CCCCCCCC(=O)OC,inactive,
CC(C)(C)c1cc(O)c(C(C)(C)C)cc1O,inactive,
COC(F)(F)C(F)(C(F)(F)F)C(F)(F)F,inactive,
CC1=CCC2C(=O)OC(=O)C2C1 (stereo not given),inactive,
CC(C)CCOCc1ccccc1,inactive,
OCc1ccccc1,inactive,
OCCN1CN(CCO)CN(CCO)C1,inactive,
CCCCCCCCCCCCCCCCCC[N+](C)(C)C,,14.5 µM (active)
C=C(C)C(=O)OCC(F)(F)C(F)(F)C(F)(F)C(F)F,inactive,
CCCCCCc1ccc(N)cc1,inactive,
CCSC(=O)N(CC(C)C)CC(C)C,inactive,
CCC(O)CO (stereo not given),inactive,
O=c1cc(-c2ccccc2)oc2ccc3ccccc3c12,inactive,
COc1ccc(C)cc1N,inactive,
CC(Oc1cc(Cl)ccc1Cl)C(=O)O (stereo not given),inactive,
Cc1ccc(O)cn1,inactive,
C=C(C)C(=O)OCCOc1ccccc1,inactive,
